From publication PMC5700166

Legend:
Assay in all cases: protein-binding microarray (PBM); PBM: ~300 nM protein, 6 mM HEPES pH 7.8, 80 mM KCl, 0.5 mM EDTA, 0.5 mM EGTA, 6% glycerol, 35 ng/ul poly-dIdC, 1% milk, 1 h, room temperature; Ap Aiptasia and Nv Nematostella (sea anemones) / Co Capsaspora / Aq Amphimedon (sponge) / Dm Drosophila / Hu human; RHD is the Rel homology domain; high values mean tight binding
Details in all cases: dsDNA, one strand shown
GST-Ap-NF-kB RHD = target: T1, GST-Ap-NF-kB RHD (Exaiptasia pallida (Aiptasia), UniProt A0A913YAJ5 2-422)
T1 sequence: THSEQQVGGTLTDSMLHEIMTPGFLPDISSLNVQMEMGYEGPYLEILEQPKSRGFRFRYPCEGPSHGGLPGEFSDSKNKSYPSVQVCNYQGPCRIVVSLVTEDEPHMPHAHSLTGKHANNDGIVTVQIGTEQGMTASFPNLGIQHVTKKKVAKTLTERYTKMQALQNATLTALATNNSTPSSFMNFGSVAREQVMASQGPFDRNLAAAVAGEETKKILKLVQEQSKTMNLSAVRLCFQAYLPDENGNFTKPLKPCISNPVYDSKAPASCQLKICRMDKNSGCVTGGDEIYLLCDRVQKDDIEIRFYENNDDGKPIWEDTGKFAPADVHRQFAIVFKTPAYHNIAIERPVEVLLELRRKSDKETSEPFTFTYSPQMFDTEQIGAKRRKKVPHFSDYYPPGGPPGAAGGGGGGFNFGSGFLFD

[1] = target: T2, GST-Nv-NF-kB (Cys allele) (Nematostella vectensis, UniProt E5G601 2-411)
T2 sequence: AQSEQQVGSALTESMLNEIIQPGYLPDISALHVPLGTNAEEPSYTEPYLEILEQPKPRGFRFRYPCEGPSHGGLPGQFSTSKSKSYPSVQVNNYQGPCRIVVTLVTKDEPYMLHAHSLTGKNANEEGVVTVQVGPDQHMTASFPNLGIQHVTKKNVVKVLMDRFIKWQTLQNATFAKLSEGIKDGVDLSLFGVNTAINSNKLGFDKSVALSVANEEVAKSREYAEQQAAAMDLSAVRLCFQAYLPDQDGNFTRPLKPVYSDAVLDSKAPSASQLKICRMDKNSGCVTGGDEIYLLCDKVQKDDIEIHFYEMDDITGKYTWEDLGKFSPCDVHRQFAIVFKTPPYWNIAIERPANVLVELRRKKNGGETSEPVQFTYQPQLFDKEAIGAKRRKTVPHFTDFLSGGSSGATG

GST-Dm-Relish = target: T3, GST-Dm-Relish (Drosophila melanogaster, UniProt Q94527 99-473)
T3 sequence: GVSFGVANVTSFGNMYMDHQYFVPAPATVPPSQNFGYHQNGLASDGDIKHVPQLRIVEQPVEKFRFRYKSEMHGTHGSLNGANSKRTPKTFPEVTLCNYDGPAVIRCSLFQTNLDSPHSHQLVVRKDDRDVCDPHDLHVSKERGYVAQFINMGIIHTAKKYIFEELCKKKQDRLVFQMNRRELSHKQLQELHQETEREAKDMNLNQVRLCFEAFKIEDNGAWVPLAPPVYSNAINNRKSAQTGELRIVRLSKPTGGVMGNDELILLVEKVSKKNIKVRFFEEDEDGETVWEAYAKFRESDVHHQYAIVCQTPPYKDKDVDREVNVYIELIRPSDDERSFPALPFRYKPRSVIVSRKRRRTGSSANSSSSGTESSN

GST-Aq-NF-kB = target: T4, GST-Aq-NF-kB (Amphimedon queenslandica, UniProt A9Y5G7 2-389)
T4 sequence: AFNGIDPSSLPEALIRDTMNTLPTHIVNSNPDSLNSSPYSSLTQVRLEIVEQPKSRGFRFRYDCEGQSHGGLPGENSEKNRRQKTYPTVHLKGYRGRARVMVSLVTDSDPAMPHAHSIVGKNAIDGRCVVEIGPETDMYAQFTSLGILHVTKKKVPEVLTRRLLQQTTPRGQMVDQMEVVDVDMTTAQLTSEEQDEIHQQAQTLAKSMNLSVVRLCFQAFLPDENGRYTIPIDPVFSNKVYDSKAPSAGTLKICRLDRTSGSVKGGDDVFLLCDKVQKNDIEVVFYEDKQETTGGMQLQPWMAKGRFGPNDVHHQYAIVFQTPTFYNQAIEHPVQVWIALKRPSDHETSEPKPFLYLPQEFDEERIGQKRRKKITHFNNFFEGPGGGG

GST-Co-NF-kB = target: T5, GST-Co-NF-kB (Capsaspora owczarzaki, UniProt F1ARL5 200-546)
T5 sequence: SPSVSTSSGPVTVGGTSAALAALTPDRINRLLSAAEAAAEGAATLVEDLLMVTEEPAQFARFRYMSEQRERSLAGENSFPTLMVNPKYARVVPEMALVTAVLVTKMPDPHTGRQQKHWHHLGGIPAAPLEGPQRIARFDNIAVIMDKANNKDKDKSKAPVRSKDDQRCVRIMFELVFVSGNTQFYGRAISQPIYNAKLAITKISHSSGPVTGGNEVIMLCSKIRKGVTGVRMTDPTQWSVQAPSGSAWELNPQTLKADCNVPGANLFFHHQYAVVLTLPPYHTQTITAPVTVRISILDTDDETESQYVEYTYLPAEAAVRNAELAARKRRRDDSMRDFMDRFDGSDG

| Sequence | binding signal (GST-Ap-NF-kB RHD) [z-score] | binding signal [1] [z-score] | binding signal (GST-Dm-Relish) [z-score] | binding signal (GST-Aq-NF-kB) [z-score] | binding signal (GST-Co-NF-kB) [z-score] |
| --- | --- | --- | --- | --- | --- |
| CCGATTAACATCAGAGAAACCCCTGATGTTAATCGGGTCTTGATTCGCTTGACGCTGCTG | 5.16 | 4.86 | 5.69 | 5.18 | – |
| CCGATTAACATCAACCCCCGGCTTGATGTTAATCGGGTCTTGATTCGCTTGACGCTGCTG | 4.17 | 2.37 | 4.35 | 2.51 | 2.79 |
| CCGATTAACATCAAGGGGGTCCCTGATGTTAATCGGGTCTTGATTCGCTTGACGCTGCTG | 5.89 | 3.29 | 7.16 | 4.47 | – |
| CCGATTAACATCAGGAATTCACCTGATGTTAATCGGGTCTTGATTCGCTTGACGCTGCTG | 1.52 | 3.06 | 6.05 | 4.83 | – |
| CCGATTAACATCAGGGATCTACCTGATGTTAATCGGGTCTTGATTCGCTTGACGCTGCTG | 3.06 | 2.58 | 7.65 | 4.74 | – |
| CCGATTAACATCAAAAAAATACCTGATGTTAATCGGGTCTTGATTCGCTTGACGCTGCTG | 1.95 | 2.83 | 5.83 | 3.53 | – |
| CCGATTAACATCAGGGCTTTACCTGATGTTAATCGGGTCTTGATTCGCTTGACGCTGCTG | 1.07 | 2.29 | 5.69 | 3.97 | – |
| CCGATTAACATCAGGAATCCCACTGATGTTAATCGGGTCTTGATTCGCTTGACGCTGCTG | 1.73 | 1.37 | 8.1 | 1.75 | – |
| CCGATTAACATCAGGTACTTCCATGATGTTAATCGGGTCTTGATTCGCTTGACGCTGCTG | 2.51 | 2.6 | 5.93 | 2.23 | – |
| CCGATTAACATCAATGGGTTTTCTGATGTTAATCGGGTCTTGATTCGCTTGACGCTGCTG | 1.73 | 1.21 | 2.88 | 1.85 | – |
| CCGATTAACATCAGGGACTTACCTGATGTTAATCGGGTCTTGATTCGCTTGACGCTGCTG | 5.1 | 7 | 7.96 | 8.29 | – |
| CCGATTAACATCAGGACTTTACCTGATGTTAATCGGGTCTTGATTCGCTTGACGCTGCTG | 1.18 | 3.27 | 5.92 | 4.69 | – |
| CCGATTAACATCAGGCGAGTCCCTGATGTTAATCGGGTCTTGATTCGCTTGACGCTGCTG | 3.13 | 3.12 | 1.72 | 4.31 | – |
| CCGATTAACATCATTAGGGTATTTGATGTTAATCGGGTCTTGATTCGCTTGACGCTGCTG | 2.55 | 3.98 | 1.47 | 3.54 | – |
| CCGATTAACATCAGGAATCCCTATGATGTTAATCGGGTCTTGATTCGCTTGACGCTGCTG | 2.79 | 2.15 | 6.17 | 2.57 | – |
